# Measured values taken from PubChem BioAssay (NCI).
# This is part of a sample that, as a whole, favours compounds with a hit. Of some 79,000 tested, about 15% had one in any assay. Activity calls are given as the source filed them. Rule as the data show it: active = growth inhibition above about 70%; inactive = the rest.
# Test: NCI Yeast Anticancer Drug Screen. Data for the mlh1 rad18 strain (AID 175)
# Settings: S. cerevisiae mlh1 rad18 strain growth inhibition; at 50.0 µM; stronger effect = higher value
# Outline: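 A repair-deficient yeast strain is exposed to test compound, and growth is scored relative to vehicle-treated controls.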
row,SMILES,growth inhibition
1,CCc1ccc2c(c1)CCC(=O)O2,-7.65% (inactive)
2,CC(=O)OCC1OC(n2c(O)c(/C=C3\C=Nc4ccccc43)sc2=S)C(OC(C)=O)C(OC(C)=O)C1OC(C)=O (stereo not given),4.9% (inactive)
3,O=c1cnn(C2OC(C(O)CO)C(O)C2O)c(=O)[nH]1 (stereo not given),-18.4% (inactive)
4,COc1cc2c(cc1C1=NC(C)(C)CO1)OCO2,-49.2% (inactive)
5,CC(C)CCCC(C)[C@H]1CC[C@H]2[C@@H]3CC[C@H]4C[C@@H](CCC=C(c5cc(Cl)c(O)c(C(=O)OC(C)C)c5)c5cc(Cl)c(O)c(C(=O)OC(C)C)c5)CC[C@]4(C)[C@H]3CC[C@]12C (stereo not given in full),-32.5% (inactive)
6,CNC(=O)NCCCC(NC(C)=O)C(=O)NCc1ccccc1 (stereo not given),4.7% (inactive)
7,O=C(O)/C=C/C(=O)Nc1ccc2c(c1)-c1ccccc1C2=O,16.6% (inactive)
8,CCCCOc1cc2c(cc1C(C)c1ccccc1)OCO2 (stereo not given),14.8% (inactive)
9,O=c1c2ccccc2ncn1C1OC(CO)C(O)C1O (stereo not given),-2.05% (inactive)
10,CCOC1CCC(C(=O)CC)C(C#N)(C#N)C1(C#N)C#N (stereo not given),7.8% (inactive)
11,COc1cc(C(=O)O)c(O)c(OC)c1OC,3.4% (inactive)
12,O=C(CCl)Nc1cc(Cl)c(Cl)cc1Cl,37% (inactive)
13,CC(=O)OCC1OC(Cl)C(OC(=O)C(Cl)(Cl)Cl)C(OC(C)=O)C1OC(C)=O (stereo not given),-9.45% (inactive)
14,CC(C)C(C(=O)O)N1C(=O)c2ccccc2C1=O (stereo not given),-4.15% (inactive)
15,O=C(COc1ccc(Cl)c(Cl)c1)Nc1ccc(C(=O)CCl)cc1,9.3% (inactive)
16,CO[C@@]12CC(=O)/C(=C(O)\C=C\c3ccccc3)C(=O)[C@]1(OC)Cc1ccccc1O2,24.6% (inactive)
17,c1ccc(-c2nnc3nn4c(-c5ccccc5)cnnc4c3c2-c2ccccc2)cc1,1.5% (inactive)
18,NC(=S)N/N=C1\C(=O)N(CCc2ccccc2)C(=O)C1C(=O)NCCc1ccccc1 (stereo not given),-15.2% (inactive)
19,C=CCc1cc(OC)c2c(c1)C(OC)CC(c1ccc(OC)c(OC)c1)O2 (stereo not given),-17.9% (inactive)
20,Cc1ccc(CSC(=S)NNc2ccccc2)cc1C,-35.8% (inactive)
21,Cc1ccc(S(=O)(=O)N2CCN(S(=O)(=O)c3ccc(C)cc3)CCN(S(=O)(=O)c3ccc(C)cc3)Cc3cc(Br)c(Br)cc3CN(S(=O)(=O)c3ccc(C)cc3)CC2)cc1,-10.3% (inactive)
22,CC(=O)Nc1cccc(N=NN(C)C)c1,29.6% (inactive)
23,COc1ccccc1-c1coc2c(ccc3oc(C(C)C)cc32)c1=O,22.6% (inactive)
24,C1=C(N2CCOCC2)CCC(N2CCOCC2)=C1,-12.2% (inactive)
25,O=C1C2CSCN2C(=O)C2CSCN12 (stereo not given),4.5% (inactive)
